Rows were chosen to be rich in hits. Some 8.1% of all compounds tested hit in one or more screens of this group.
VP16 counter: Gal4-VP16 reporter inhibition counter-screen; 310,000 compounds, 3.5% hits; Drosophila S2 Gal4-VP16 UAS-luciferase, luminescence, 20 h; Potency, µM (titrated, usually from 53.6 µM), for inactives: at the top dose activity, negative = inhibition, usual class: inhibitors; AID 2546;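 further: Gal4-VP16 expression switched on by copper sulfate through the metallothionein promoter; on the % scale 0 is the no-effect control and ±100 the full control effect; nearly all actives have a fitted effect of over 50% in size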
RORg inh: inhibitors of mouse ROR gamma transcriptional activity | P51450 | 310,000 compounds, 5.4% hits | AID 2551 | Potency, µM (series often up to 53.6 µM), inactives show top-dose activity change, negative = inhibition, usual class: inhibitors | Drosophila S2 Gal4-RORgamma UAS-luciferase reporter, 20 h; further: on the % scale 0 is the no-effect control and ±100 the full control effect; nearly all actives have a fitted effect of over 60% in size
Target sequence (P51450 whole entry, looked up, the tested form may be a part): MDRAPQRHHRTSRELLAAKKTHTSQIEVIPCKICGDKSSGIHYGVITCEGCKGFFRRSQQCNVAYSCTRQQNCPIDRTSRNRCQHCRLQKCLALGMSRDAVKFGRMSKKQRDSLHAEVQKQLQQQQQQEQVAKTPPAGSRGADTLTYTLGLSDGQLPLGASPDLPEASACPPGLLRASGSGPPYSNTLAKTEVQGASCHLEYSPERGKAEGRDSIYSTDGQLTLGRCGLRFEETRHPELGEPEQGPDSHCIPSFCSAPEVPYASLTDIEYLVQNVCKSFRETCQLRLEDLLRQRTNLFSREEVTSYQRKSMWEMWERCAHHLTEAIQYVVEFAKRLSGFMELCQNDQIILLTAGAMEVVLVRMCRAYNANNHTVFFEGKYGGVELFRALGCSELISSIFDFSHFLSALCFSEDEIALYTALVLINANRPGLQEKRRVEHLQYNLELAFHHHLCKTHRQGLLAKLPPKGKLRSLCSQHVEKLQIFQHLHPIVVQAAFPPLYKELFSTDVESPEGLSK
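Stable Schneider cell line, Gal4 DNA-binding domain fused to ROR gamma, UAS-luciferase. Cmpd 1 hr RT → CuSO4 700 uM final → 20 hr RT → luciferase reagent 10 min → luminescence.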
PINK1 modulator: changes PINK1 expression; PINK1 immunofluorescence, high-content cytometry, 24 h; Potency, µM (top dose mostly 76.6 µM), without a hit: at the highest dose activation (PINK1 increase), hits mostly activators; 410,000 compounds, 0.2% hits; AID 624263; active means well fitted activation curve with a large enough effect; inconclusive means small, poorly fitted or top-dose-only effect; cell line not stated here; further: % of control where 0% means no effect; nearly all actives have a fitted effect of over 65% in size
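Stable cell line, 250 cells/well, 12 h attachment; compounds pinned at 5 concentrations, 24 h; CCCP control. Fixed with nuclear dye, primary antibodies 12 h at 10 degrees C, secondary plus cell stain; laser-scanning cytometer read.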
Epigenetic derep: derepresses silenced GFP reporter in murine cells; murine LDR cells, GFP reporter derepression, 30 h; Potency, µM (doses to about 53.9 µM), without a hit: at the top dose GFP activation, actives largely listed as activators; 280,000 compounds, 0.2% hits; further: % of control where 0% means no effect; nearly all actives have a fitted effect of over 60% in size
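Derepression of a silenced CMV-GFP reporter in murine LDR cells is scored by enumerating GFP-positive cells with a laser-scanning microplate cytometer after 30 hours of treatment at 37 C.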
Sfp PPTase inh: inhibitors of Bacillus subtilis Sfp phosphopantetheinyl transferase | Q9F4F7 | Biochemical Sfp PPTase activity, qHTS | Potency, µM, inactives show largest response in the series, negative = inhibition, usual class: inhibitors | 310,000 compounds, 3.5% hits | AID 1490;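 further: the enzyme is Sfp with the accession as filed and its product quenches rhodamine fluorescence; 0% = enzyme reaction without inhibitor and -100% = no enzyme wells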
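Reaction rates are the 30-min fluorescence difference (ex 525, em 598 nm) in wells containing 15 nM Sfp, 5 uM rhodamine-CoA and 12.5 uM BHQ-2-YbbR at pH 7.6 with 10 mM MgCl2.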
ClpP mod: qHTS Assay for Activators of ClpP | ATP-dependent Clp protease proteolytic subunit (Bacillus subtilis (strain 168)), P80244 | purified B. subtilis ClpP, FRET peptide cleavage, 20 min | Potency, µM (doses to about 57.5 µM), without a hit: at the highest dose activity change, negative = active | 340,000 compounds, 1.9% hits | AID 651965, 2013; active means well fitted falling curve with a large enough effect; inconclusive means small, poorly fitted or top-dose-only effect; inactive means no such curve, though single readings can be large or run the other way; further: the source files actives as falling curves though it sought activators and does not explain the sign; nearly all actives have a fitted effect of over 65% in size
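FRET quenching reversal measured ClpP activation: 10 microg/mL B. subtilis ClpP at pH 8 with the FRET-FV decapeptide, read at 430 nm after 320 nm excitation. The 20-min minus 0-min signal was scaled between DMSO/no-enzyme wells and ADEP (5.8 microM final).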
An asterisk follows results filed as active; ? = inconclusive; · = not tested or not shown; ! = not active in a repeat; [ ] = another dose, or the depositor's remark. Unless noted, the call rests on the fitted dose curve; in most records, active means well fitted curve in the direction sought with a large enough effect; inconclusive means small, poorly fitted or top-dose-only effect, or another doubt; inactive means no such curve, though single readings can be large; an effect the other way counts as inactive or inconclusive. Potency means the concentration at half of the fitted maximal effect.

SMILES	VP16 counter	RORg inh	PINK1 modulator	Epigenetic derep	Sfp PPTase inh	ClpP mod
Cn1nc(-c2ccccc2F)c2cc(C(=O)NCc3cccc(Cl)c3)sc21	·	·	1%	-1%	·	4%
CC(=O)c1cc(NC(=O)c2ccccc2)c(=O)oc1C	2.5µM*	11µM*	3%	2%	?	·
CSc1ccccc1NC(=O)CN1CCCCC1C (stereo unspecified)	-13%	-26%	5%	6%	0%	·
Brc1cccc(CNc2nc3ccccc3n2CCN2CCCCC2)c1	-20%	4.5µM*	?	0%	1%	-2%
O=C(O)c1cccc(-c2ccc(/C=N/NC(=O)C3COc4ccccc4O3)o2)c1 (stereo unspecified)	-8%	36%	3%	-5%	28µM*	·
Cc1cc(C)nc(NC(=NCCc2c[nH]c3ccccc23)NC(=O)C(C)(C)C)n1	?	7.1µM*	8%	2%	3%	·
COc1ccc(N=C2NC(=O)/C(=C\C=C\c3ccco3)S2)cc1	?	-17%	4%	0%[10.1 µM]	?	·
COc1ccc(/C=C2/CCCC(C(=O)C(F)(F)F)=C2O)cc1OC	?	18µM*	3%	1%	?	3%
COc1ccc(N2C(=S)N=C(Nc3ccccc3)C23CCCCC3)cc1	-5%	?	5%	12%	26%	0%
Cc1ccc(O)c(N=NC2=C(O)CC(C)(C)CC2=O)c1	8.9µM*	7.9µM*	-1%	1%	-3%	1%
Cc1nn(-c2ccc(F)cc2)c(-n2cccc2)c1C(=O)NCCc1ccc(Cl)cc1	·	·	30%	-3%	·	-19%
Cc1c(NC(=O)c2cc(-c3cccs3)nc3ccccc23)c(=O)n(-c2ccccc2)n1C	-5%	-10%	0%	1%	20%	·
Oc1ccc(Cn2ccnc2)c2cccnc12	?	?	-1%	1%	19%	·
CC1CCc2nn(CC(=O)Nc3ccccc3Cl)cc2C1 (stereo unspecified)	·	·	3%	-2%	·	-1%
COCCN(C(=S)Nc1cccc(C)c1)C(C)c1cccs1 (stereo unspecified)	?	11µM*	1%	0%	13%	1%
Cc1cccc(N2CCN(C(=O)Cn3ncc4c3-c3ccccc3OC4)CC2)c1C	·	·	-1%	0%	·	0%
Cc1ccc(S(=O)(=O)c2nc(S(C)(=O)=O)sc2NCC2CCCO2)cc1 (stereo unspecified)	-4%	3%	2%	1%	0%	1%
Fc1cccc(NC(=S)Nc2cccnc2)c1	14%	-9%	1%	-1%	35µM*	·
N#CCCN(C(=O)c1ccco1)c1ccccc1	9%	1.4µM*	0%	-7%	3%	1%
Cc1ccc2nc(-c3ccc(-c4ccccn4)s3)cn2c1	0.89µM*	0.18µM*	1%	0%	-8%	3%
CCN(CC)S(=O)(=O)c1ccc(N/N=C(\C)c2ccc(OC)cc2O)nc1	2.5µM*	0.71µM*	5%	?	15%	-4%
BrC(=C\c1ccccc1)/C=N/Nc1nc(N2CCOCC2)nc(N2CCOCC2)n1	?	-24%	1%	?	-5%	·
C/C(=N\N1C(=O)c2ccccc2NC1c1ccccc1)c1ccccc1O (stereo unspecified)	2.8µM*	0.56µM*	7%	4%	23%	-3%
COc1ccc(OC)c(NC(=O)c2c(NC(=O)CCC(=O)O)sc3c2CCCCC3)c1	19%	43%	0%	4%	50µM*	0%
CCN1C(=NCCCOC(C)C)N[C@@H](CCc2ccccc2)[C@H](C(=O)NCCCOC(C)C)[C@H]1C	-7%	?	22µM*	·	0%	-13%
Cc1cc(/C=N/NC(=O)c2cccc([N+](=O)[O-])c2)c(C)n1-c1ccc(Cl)cc1Cl	6.3µM*	1.8µM*	-1%	0%	-1%	-4%
CC1(C)C(=O)NC(=O)N1Cc1ccccc1	·	·	-1%	·	·	1%
Cc1cc(CNC(=O)c2cnn(-c3nccc(-c4cc(C)sc4C)n3)c2C2CC2)on1	·	·	0%	·	·	·

High-throughput results from PubChem.
